Measured potencies and affinities stand elsewhere. Results filed as inconclusive are left out. Values without a mark were called inactive. Calls of active or inactive are those of the source.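 The calls were made as follows: active = fitted half-maximal concentration no higher than twice the top tested dose, in every repeat run; inconclusive = repeat runs disagree, poor fit, or flat partial inhibition; inactive = the rest.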

Endoplasmic reticulum aminopeptidase 1 (Homo sapiens), sequence (Q9NZ08 whole entry, looked up): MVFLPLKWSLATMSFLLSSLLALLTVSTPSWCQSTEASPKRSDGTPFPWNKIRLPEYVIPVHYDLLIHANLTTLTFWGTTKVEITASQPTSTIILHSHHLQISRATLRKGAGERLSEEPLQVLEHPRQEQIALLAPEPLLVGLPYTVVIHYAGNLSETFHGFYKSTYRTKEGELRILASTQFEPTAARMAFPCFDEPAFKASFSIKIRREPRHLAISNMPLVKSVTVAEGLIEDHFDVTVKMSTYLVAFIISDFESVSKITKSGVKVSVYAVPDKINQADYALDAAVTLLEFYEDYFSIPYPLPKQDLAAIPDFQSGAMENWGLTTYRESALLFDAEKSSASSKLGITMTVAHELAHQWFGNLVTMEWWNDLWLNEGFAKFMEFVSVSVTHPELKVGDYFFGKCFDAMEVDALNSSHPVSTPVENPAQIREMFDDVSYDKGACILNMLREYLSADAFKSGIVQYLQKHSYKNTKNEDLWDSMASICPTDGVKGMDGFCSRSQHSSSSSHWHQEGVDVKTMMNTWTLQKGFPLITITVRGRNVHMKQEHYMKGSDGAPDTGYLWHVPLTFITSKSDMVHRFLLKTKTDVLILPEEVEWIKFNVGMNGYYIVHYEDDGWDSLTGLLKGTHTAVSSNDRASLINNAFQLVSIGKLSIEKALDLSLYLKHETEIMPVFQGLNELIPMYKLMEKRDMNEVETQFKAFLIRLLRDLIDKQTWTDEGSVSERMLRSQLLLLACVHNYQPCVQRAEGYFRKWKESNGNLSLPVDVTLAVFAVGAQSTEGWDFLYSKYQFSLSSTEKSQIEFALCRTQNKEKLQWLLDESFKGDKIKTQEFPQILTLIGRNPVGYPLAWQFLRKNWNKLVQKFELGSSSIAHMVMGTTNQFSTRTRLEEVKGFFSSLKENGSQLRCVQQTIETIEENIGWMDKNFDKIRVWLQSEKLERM

The assay addresses Endoplasmic reticulum aminopeptidase 1 (Homo sapiens) (UniProt Q9NZ08). The assay can be described thus: inhibition of human ERAP1 enzyme activity – biochemical, cherry-pick, set 2, plate reader, dose response (AID 743314).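 Also: 0% = neutral control wells and -100% = L-leucinethiol positive control.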 As to conditions: Recombinant ERAP1, Leu-AMC fluorescence, 60 min; series mostly up to 11 µM.
Take `CCN(CC)C(=O)c1ncn(C)c1C(=O)N(CC)CC`: the result was inactive.

Turning to `COc1cc2cc(C(=O)N3CCN(Cc4ccc5c(c4)OCO5)CC3)c(=O)oc2cc1OC`, the outcome was inactive.

Consider `C[C@H](CO)N1C[C@H](C)[C@@H](CN(C)C)Oc2c(NC(=O)Nc3ccc(C(F)(F)F)cc3)cccc2C1=O`, for which the result was inactive.

On to `COc1ccccc1CN1[C@H](CO)[C@@H](c2ccccc2)C12CN(C(=O)c1ccccn1)C2`, for which the result was inactive. Still for that read-out and setting: next, `CCCNC(=O)N1C[C@@H](C)[C@@H](OC)CN(C)C(=O)c2cc(NS(=O)(=O)CC(F)(F)F)ccc2OC[C@@H]1C`: “inactive”; `Cc1ccc(NC(=O)C(C)OC(=O)C2CC3CCCC(C2)C3=O)cc1S(=O)(=O)N1CCOCC1` (centres undefined): “inactive”.

As to `COc1ccc(S(=O)(=O)N[C@@H]2C=C[C@H](CC(=O)NCc3ccccc3F)O[C@@H]2CO)cc1`, the outcome was inactive. Turning to `CCn1cc(CN2CCCC(C(=O)Nc3ccc(-c4nc5ccccc5[nH]4)cc3)C2)c(C)n1` (centres undefined), the result was inactive. `COc1ccc(C#Cc2cccc(-c3nc(C(=O)N4CCN(C)CC4)cc4c3[C@@H](CCO)N(S(=O)C(C)(C)C)C4)c2)cc1OC` (some centres undefined): the outcome was inactive.

On to `COc1cccc(-c2ccc([C@H]3[C@H]4CN(C(=O)c5cccnc5)CC(=O)N4[C@H]3CO)cc2)c1`, for which the result was inactive. On the same count and under the same terms, next, `O=C(c1ccc(F)cc1)N1CC2(C1)[C@@H](c1ccccc1)[C@@H](CO)N2Cc1ccccn1`: “inactive”; `COc1ccc(C2=NN(c3ccc(C(=O)O)cc3)C(c3ccc(OC)c(OC)c3)C2)cc1` (centres undefined): “inactive”; `CN1[C@@H]2c3ccc(/C=C/c4ccccc4)c(=O)n3C[C@@H]2[C@@H](CO)[C@@H]1C(=O)N1CCCCC1`: “inactive”. The same measure, in the same setting: with `COc1ccc(NC(=O)Nc2cccc3c2O[C@H](CN(C)Cc2ccc(C(=O)O)cc2)[C@H](C)CN([C@@H](C)CO)C3=O)cc1` the entry was “inactive”.

In the case of `O=C(Nc1ccc(C(F)(F)F)cc1)N1[C@@H]2CNC[C@H]1C2c1ccc(-c2ccncc2)cc1` (some centres undefined), the result was inactive. Consider `C[C@H]1CN([C@@H](C)CO)C(=O)Cc2cc(NC(=O)Nc3cccc4ccccc34)ccc2O[C@@H]1CN(C)Cc1ccc(C(=O)O)cc1`, for which the outcome was inactive. On the same count and under the same terms, with `Cc1ccc(Cl)cc1NC(=O)CCC(=O)O` the entry was “inactive”; with `Cc1ccc2nc3c(cc(C(=O)NCc4ccccc4)c(=N)n3CCCn3ccnc3)c(=O)n2c1`, “inactive”; with `C[C@H]1CN([C@@H](C)CO)C(=O)c2cc(NC(=O)CCN3CCOCC3)ccc2O[C@@H]1CN(C)S(=O)(=O)c1ccccc1`, “inactive”.

With `CN1C2=NCCN2C(=O)c2cc(Cl)ccc21`, the result was inactive.

In the case of `COc1ccc2c3c([nH]c2c1)[C@H](CO)N(S(=O)(=O)c1cn(C)cn1)CC31CCN(CC2CCCCC2)CC1`, the result was inactive. Same read-out and setting: with `COCCN(CC(=O)Nc1cccc(C)c1C)C(=O)CN1C(=O)NC2(CCCCC2)C1=O` the entry was “inactive”; with `CCCNC(=O)C[C@H]1CC[C@@H]2[C@H](COC[C@H](O)CN2C(=O)Nc2cccc(Cl)c2)O1`, “inactive”; with `COc1ccc(CN(C)C[C@@H]2Oc3c(NC(=O)NC4CCCCC4)cccc3C(=O)N([C@@H](C)CO)C[C@@H]2C)cc1`, “inactive”. The same measure, in the same setting: next, `O=C(CN1CCN(S(=O)(=O)N2CCOCC2)CC1)Nc1ccc(Cl)c(Cl)c1`: “inactive”; `COc1ccc(CN(C)C[C@@H]2Oc3c(NC(=O)NC4CCCCC4)cccc3C(=O)N([C@H](C)CO)C[C@H]2C)cc1`: “inactive”. On the same count and under the same terms, next, `C/C=C/c1ccc([C@H]2[C@@H](CO)N(C(=O)CC)[C@@H]2CNCC2CCCCC2)cc1`: “inactive”. Regarding `CCCC(=O)Nc1ccc2c(c1)OC[C@@H](C)N(CC1CCOCC1)C[C@H](C)[C@@H](OC)CN(C)C2=O`, the result was inactive. With `CCC(C)N(C(=O)COC(=O)c1nc2nc(C)cc(C)n2n1)C1CCS(=O)(=O)C1` (centres undefined), the outcome was inactive.

As to `CSc1cccc(NC(=O)CCCNC(=O)c2ccc(Cl)cc2)c1`, the outcome was inactive. Still for that read-out and setting: next, `O=c1oc2cc(O)ccc2cc1-c1nc2ccccc2o1`: “inactive”; `COc1ccc(CN(C)C[C@H]2OCCCC[C@H](C)Oc3ccc(NS(=O)(=O)c4cccs4)cc3C(=O)N([C@H](C)CO)C[C@H]2C)cc1`: “inactive”; `CCN(C(=O)COC(=O)c1cnc(C)cn1)C1CCS(=O)(=O)C1` (centres undefined): “inactive”. As to `CC(=O)Oc1ccc(-c2cc3c(OC(C)=O)cc(OC(C)=O)cc3oc2=O)cc1`, the activity change, negative = inhibition is 13.7% [at 2.6 µM].

In the case of `O=C(C[C@@H]1C=C[C@H](NC(=O)Nc2cccc(F)c2)[C@H](CO)O1)NCC1CCCCC1`, the outcome was inactive. In the case of `COc1ccc(C(=O)NCc2nnc(SCC(=O)NC3CCCCC3)n2C)cc1`, the outcome was inactive.

On to `Cc1noc(C)c1NC(=O)N(C)C[C@@H]1Oc2c(NC(=O)Nc3ccccc3)cccc2C(=O)N([C@H](C)CO)C[C@@H]1C`, for which the result was inactive. The same measure, in the same setting: with `COc1ccc2c3c([nH]c2c1)[C@H](CO)N(CC1CC1)CC31CCN(C(=O)c2ccccc2F)CC1` the entry was “inactive”.

Consider `Cc1c(O)ccc2c(CN3CCN(Cc4ccccc4)CC3)cc(=O)oc12`, for which the outcome was inactive.

For the origin of these results see PubChem BioAssay AID743314 (Broad Institute, 2014).
